PubChem BioAssay (NCI)
Compounds without any hit were thinned out: in the full panel of roughly 79,000, 15% have a hit. Cut-off read from the data, not from the text of the source: active = growth inhibition above about 70%; inactive = the rest.

Key:
[1] = NCI Yeast Anticancer Drug Screen. Data for the rad50 strain (AID 155);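 note: 0% = growth of vehicle-only cultures of the same strain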; conditions: S. cerevisiae rad50 strain growth inhibition; at 50.0 µM; active compounds read high
In short: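 Genetically altered yeast (DNA repair pathway); compound treatment; growth inhibition vs vehicle ctrl.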

[2] = NCI Yeast Anticancer Drug Screen. Data for the mec2-1 strain (AID 157); conditions: S. cerevisiae mec2-1 strain, at 50.0 µM, active compounds read high
In short: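 Each compound was tested on mec2-1 yeast, a strain altered in DNA damage repair or cell cycle control. Growth inhibition is reported relative to vehicle.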

[3] = NCI Yeast Anticancer Drug Screen. Data for the sgs1 mgt1 strain (AID 161);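 note: 0% = growth of cultures given vehicle only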; conditions: S. cerevisiae sgs1 mgt1 strain, at 50.0 µM, active compounds read high
In short: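 Genetically altered yeast, compound exposure, growth inhibition relative to vehicle.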

[4] = NCI Yeast Anticancer Drug Screen. Data for the cln2 rad14 strain (AID 165);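 note: 0% = growth equal to vehicle treated cultures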; conditions: S. cerevisiae cln2 rad14 strain, at 50.0 µM, active compounds read high
In short: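 Test compounds were added to cln2 rad14 yeast cultures; inhibition of growth was then determined by comparison with vehicle treatment.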

[5] = NCI Yeast Anticancer Drug Screen. Data for the bub3 strain (AID 167); conditions: S. cerevisiae bub3 mutant strain, at 50.0 µM, active compounds read high
In short: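 Yeast carrying a defined mutation is treated with each compound, and growth is compared with that of vehicle-exposed cells to give inhibition.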

[6] = NCI Yeast Anticancer Drug Screen. Data for the mlh1 rad18 strain (AID 175); conditions: S. cerevisiae mlh1 rad18 strain growth inhibition; at 50.0 µM; active compounds read high
In short: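 Inhibition values reflect reduced growth of mutant yeast versus vehicle-treated controls following compound exposure; the mutations affect DNA damage repair.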

Measured: growth inhibition

O=C1NC(=O)C(F)[CH]([Ge](=[O])[O][Ge](=[O])[CH]2NC(=O)NC(=O)C2F)N1 (stereo not drawn)
inactive: [1] -7.45% | [2] -8.85% | [3] 0.2% | [4] -7.35% | [5] 0.7% | [6] -17.9%

CSc1[nH]c2ncnc(Cl)c2c1C#N
inactive: [1] 23.6% | [2] 10.3% | [3] 15.9% | [4] -21.8% | [5] -27.3% | [6] 21.7%

Oc1ccc(-c2ccc(Br)cc2)cc1
inactive: [1] -25.1% | [2] -6% | [3] -14.4% | [4] -2% | [5] -31.8% | [6] -14.8%
